For five compounds, outcome results are on record in PubChem BioAssay AID624364 (Broad Institute, 2012).

Measured potencies and affinities stand elsewhere. Activity calls are given as the source filed them.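 The calls were made as follows: active = compounds lowering ATP signal whose fitted half-maximal concentration is at most twice the top tested dose; inconclusive = flat fit with 30 to 70% loss, or bad fit; inactive = the rest.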

This test in a line: A375 melanoma cell viability loss, dose response, counter-screen for MITF inhibitor project, CellTiter-Glo luminescence, dry powder, set 4 (AID 624364). Conditions: CellTiter-Glo ATP luminescence, 24 h; series mostly up to 35 µM. On the technique in general: A counterscreen serves to expose hits that act by an unwanted route or on another target.
For `C=CCNC1=C(NCCCN2CCOCC2)C(=O)c2ccccc2C1=O`, the compound was classed as inactive. Consider `CN1CCN(C2=C(NS(=O)(=O)c3cccs3)C(=O)c3ccccc3C2=O)CC1`, for which the compound was called inactive. Turning to `C=CCNC1=C(NCC=C)C(=O)c2ccccc2C1=O`, the call was inactive. As to `COc1ccc(C2=C(NC(=O)c3ccc(OC)cc3-c3cccc(OC)c3)C(=O)c3ccccc3C2=O)cc1`, the compound was called inactive. On to `O=C(NC1=C(N2CCN(c3ccccc3)CC2)C(=O)c2ccccc2C1=O)c1ccccc1`, for which the outcome was inactive.
